Most compounds without a hit are left out; they make up all but 12% or so of the library.
Shiga inhibitor – inhibitors of Shiga toxin in Vero cells; Vero cells, Shiga toxin protein synthesis inhibition reporter; inhibition, % at 38.7 µM; actives 9.2% (n = 290,000); in the data active = inhibition mostly above about 28%, no sharp cut-off; inactive = mostly below about 43%; also: 0% is about no effect
NS1 inh – inhibitors of influenza NS1 protein function; Potency, µM (series often up to 46.1 µM), inactives show top-dose activity, positive = more growth; actives 0.4% (n = 270,000); AID 2326; also: potency is read from the fitted curve at half-maximal effect; actives are rising curves; nearly all actives have a fitted effect of over 50% in size
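Growth recovery, yeast-based: influenza A NS1 expressed in S. cerevisiae causes slow growth, and suppressors are detected by OD600. The parent strain without NS1 is used as positive control.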
CHX counter – counter-screen for Shiga toxin inhibitors: cycloheximide protein synthesis inhibition | actives 12% (n = 300,000) | cell reporter, cycloheximide protein synthesis inhibition counterscreen | max response, %; in the data active = max response mostly above about 13%, no sharp cut-off; inactive = mostly below about 14%; also: read at 38.3 µM for the half of the compounds with a filed dose; 0% is about no effect
SARS PLP yeast – inhibitors of SARS-CoV papain-like protease in yeast; S. cerevisiae expressing SARS-CoV PLpro, growth rescue; Potency, µM (titrated, usually from 32.9 µM), without a hit: at the top dose activity, positive = growth rescue, most hits filed as activators; actives 0.19% (n = 330,000); AID 485353; also: potency is read from the fitted curve at half-maximal effect; 0% is about no effect; nearly all actives have a fitted effect of over 55% in size
* = called active by the depositor. Unless noted, calls follow the shape of the full dose curve.

Screening Cc1cccc(NC(=S)N2CCCCCC2)c1 returned Shiga inhibitor 21, NS1 inh -4%, CHX counter 8.0* and SARS PLP yeast inconclusive.
Screening CCOC(=O)CNC(=O)Cn1cnc2c(oc3ccccc32)c1=O returned Shiga inhibitor 15, NS1 inh -5%, CHX counter 34* and SARS PLP yeast 1%.
`COc1ccccc1N(C1=NCCCS1)S(=O)(=O)c1ccc(C(C)(C)C)cc1` gave Shiga inhibitor 6, NS1 inh -3%, CHX counter -1 and SARS PLP yeast -2%.
`COc1ccc(/C=C/c2c(-c3ccc(OC)cc3)sc3ccc(N4CCOCC4)cc23)cc1` gave Shiga inhibitor 3, NS1 inh 21%, CHX counter -3 and SARS PLP yeast -7%.
`CCN(C(=O)COC(=O)c1c(C)nn(-c2ccccc2)c1C)C1CCS(=O)(=O)C1` (stereo unspecified) gave Shiga inhibitor 43*, CHX counter 16* and SARS PLP yeast 0%.
Screening COc1ccc2oc(=O)c(C(=O)NC3CCCCCC3)cc2c1 returned NS1 inh 10%, CHX counter 23* and SARS PLP yeast -1%.
Screening Cc1ccc(Cn2cc(SCC(=O)Nc3nccs3)c3ccccc32)cc1 returned Shiga inhibitor 33, NS1 inh 6%, CHX counter 24* and SARS PLP yeast 7%.
`Cc1cc(=O)[nH]c(SCC(=O)c2c(N)n(C)c(=O)n(C)c2=O)n1` gave Shiga inhibitor -22, NS1 inh 3%, CHX counter -3 and SARS PLP yeast 1%.
`O=C(O)C1CCCN1c1ncccc1[N+](=O)[O-]` (stereo unspecified) gave Shiga inhibitor -3, NS1 inh 1%, CHX counter -4 and SARS PLP yeast -3%.
For COc1cccc(C(=O)OCC(=O)NCCNC(=O)COC(=O)c2cccc(OC)c2OC)c1OC the results were Shiga inhibitor 14, NS1 inh -6%, CHX counter -1 and SARS PLP yeast -2%.
For COc1cccc(C(=O)COC(=O)c2cccs2)c1 the results were Shiga inhibitor 76*, NS1 inh 4%, CHX counter 38* and SARS PLP yeast -2%.
Screening Cc1ccc2[nH]c3c(N4CCN(Cc5ccccc5)CC4)ncnc3c2c1 returned Shiga inhibitor 20, NS1 inh -17%, CHX counter 9 and SARS PLP yeast -3%.
`CC(OC(=O)c1cc(=O)[nH]c2ccccc12)C(=O)N1C(C)CCCC1C` (stereo unspecified) gave SARS PLP yeast -6%.
Screening CCOC(=O)c1c(C)oc2c1c(C(c1cccnc1)N1CCOCC1)c(O)c1ccccc12 (stereo unspecified) returned Shiga inhibitor 123*, NS1 inh -6%, CHX counter 49* and SARS PLP yeast -36%.
Screening CS(=O)(=O)c1cccc(C(=O)OCC(=O)c2ccc3c(c2)OCCO3)c1 returned SARS PLP yeast -3%.
O=C(O)CN(Cc1ccccc1)S(=O)(=O)c1ccc(F)cc1 was read as Shiga inhibitor 16, NS1 inh -11%, CHX counter -3 and SARS PLP yeast 3%.
`COc1ccc(NC(C)=O)cc1NC(=O)c1ccc2ccccc2c1` gave Shiga inhibitor 17, CHX counter 5 and SARS PLP yeast -3%.
Screening CN(C)c1cccc(C(=O)N2CCCC(C(=O)c3cc(F)ccc3F)C2)c1 (stereo unspecified) returned Shiga inhibitor 22, NS1 inh -2%, CHX counter -4 and SARS PLP yeast 5%.
`Cn1c(C(=O)NC2CCCCC2)cc2sccc21` gave Shiga inhibitor 50, NS1 inh -12%, CHX counter 29* and SARS PLP yeast 5%.
For COc1ccc(C(CNC(=O)c2ccco2)N2CCCC2)cc1 (stereo unspecified) the results were SARS PLP yeast 6%.
Screening O=C(NC(=S)Nc1nc2c(s1)CCCC2)c1ccccc1 returned Shiga inhibitor 95*, NS1 inh inconclusive, CHX counter 58* and SARS PLP yeast 17%.
`Cc1cccc2cc(/C=N/Nc3ccc(C(=O)O)cc3)c(Cl)nc12` gave Shiga inhibitor 128*, NS1 inh 0%, CHX counter 68* and SARS PLP yeast 1%.
For CCCn1c(COc2ccccc2)nc2ccccc21 the results were Shiga inhibitor 11, NS1 inh -45%, CHX counter 8.3* and SARS PLP yeast 2%.
Screening COc1ccc2oc(C(=O)OCc3c(C)noc3C)c(C)c2c1 returned Shiga inhibitor -14, NS1 inh -3%, CHX counter 3 and SARS PLP yeast 0%.
For C=C(CCC(=O)c1ccccc1)C(=O)c1ccccc1 the results were Shiga inhibitor 4, NS1 inh -45%, CHX counter 17* and SARS PLP yeast -91%.
Screening COc1cc(NC2CCCCC2O)c2nc(-c3ccc(Cl)cc3)ccc2c1 (stereo unspecified) returned Shiga inhibitor 134*, NS1 inh 20%, CHX counter 85* and SARS PLP yeast -2%.
NS(=O)(=O)c1ccc(CCNC(=O)c2cccc([N+](=O)[O-])c2)cc1 was read as Shiga inhibitor -6, NS1 inh -1%, CHX counter 13 and SARS PLP yeast 1%.
`CCN(CC)CCn1c(NC(=O)c2ccc(C(F)(F)F)cc2)nc2ccccc21` gave Shiga inhibitor -10, CHX counter -3 and SARS PLP yeast 1%.
`CNc1nc(-c2c[nH]c3ccccc23)cs1` gave Shiga inhibitor -2, NS1 inh inconclusive, CHX counter 6 and SARS PLP yeast -13%.
Screening O=C(c1cc(COc2ccc(F)cc2Cl)on1)N1CCc2sccc2C1 returned Shiga inhibitor 43*, NS1 inh 2%, CHX counter 26* and SARS PLP yeast -2%.
O=C(Nc1ccc(F)cc1)c1ccc2[nH]c(=O)c(=O)[nH]c2c1 was read as Shiga inhibitor 6, NS1 inh 10%, CHX counter 1 and SARS PLP yeast 0%.
`Cc1ccc(CNC(C)c2ccccc2)cc1` (stereo unspecified) gave Shiga inhibitor -2, NS1 inh -13%, CHX counter -1 and SARS PLP yeast -1%.
O=C(/C=C/c1cccnc1)c1ccc(O)cc1 was read as Shiga inhibitor 8, NS1 inh 3%, CHX counter 13* and SARS PLP yeast 0%.
Screening CC(=O)c1cccc(NC(=O)NC2CCCCC2)c1 returned Shiga inhibitor 17, NS1 inh -15%, CHX counter 16 and SARS PLP yeast 5%.
For ClCc1csc(N/N=C/c2cccs2)n1 the results were Shiga inhibitor 39*, NS1 inh -6%, CHX counter 17* and SARS PLP yeast 1%.
For COc1cc(CN2CCCCC2)cc2cc(C(=O)O)c(=O)oc12 the results were NS1 inh -8%.

Source: PubChem BioAssay (National Center for Advancing Translational Sciences (NCATS))
